# Screen size: about 39,000 compounds; about 3,300 (8.5%) were called active. The entries come from a sample that favours actives as a whole.
# Tested on: HepG2
# Assay: cytotoxicity call (relative viability < 0.9)
# Conditions: 10 µM
row,SMILES,cytotoxicity call
1,C[C@H](CO)N1C[C@H](C)[C@@H](CN(C)Cc2ccc(C(F)(F)F)cc2)Oc2ccc(NC(=O)Nc3ccc4c(c3)OCO4)cc2C1=O,inactive
2,NNC(=O)c1cccc(C(=O)NO)c1,inactive
3,COc1ccc(CN(C)C[C@H]2OCCCC[C@H](C)Oc3ccc(NC(=O)Nc4ccc(OC)cc4)cc3C(=O)N([C@H](C)CO)C[C@@H]2C)cc1,active
4,C[C@@H]1CCCCO[C@@H](CN(C)Cc2ccc(C(=O)Nc3ccccc3N)cc2)[C@@H](C)CN([C@H](C)CO)C(=O)c2cc(NC(=O)c3ccccc3)ccc2O1,active
5,C[C@@H]1CN([C@H](C)CO)S(=O)(=O)c2ccc(-c3cccc(C(=O)N(C)C)c3)cc2O[C@@H]1CN(C)C(=O)Cc1ccccn1,inactive
6,C[C@@H]1CN([C@@H](C)CO)C(=O)c2c(c3ccccc3n2C)-c2ccccc2CO[C@@H]1CN(C)C(=O)CCC(F)(F)F,inactive
7,C[C@@H]1CN([C@@H](C)CO)C(=O)c2cc(NC(=O)Nc3ccc4c(c3)OCO4)ccc2O[C@H]1CN(C)C(=O)Nc1ccc(C(F)(F)F)cc1,inactive
8,O=C(O[C@@H]1O[C@H]2COC(=O)c3cc(O)c(O)c(O)c3-c3c(cc(O)c(O)c3O)C(=O)O[C@@H]([C@H]1O)[C@@H]2OC(=O)c1cc(O)c(O)c(O)c1-c1c(C(=O)O)cc(O)c(O)c1O)c1cc(O)c(O)c(O)c1,active
9,CCO[C@H]1CC(C)(C)NC(=S)N1,inactive
10,Cc1ccc(S[C@]2(C(=O)NCc3ccccc3)CC(=O)N(Cc3ccccc3C(F)(F)F)[C@@H]2c2ccc(CO)cc2I)cc1,inactive
11,O=C(NCc1nc2ccccc2[nH]1)C1=C[C@H](c2ccc(C(F)(F)F)cc2)C[C@H](OCc2ccc(CO)cc2)O1,inactive
12,CCCC/C=C/[C@H]([C@@H](O)Cc1ccccc1)N(CC#Cc1ccccc1)Cc1ccccc1Br,inactive
13,COc1ccc(NC(=O)Nc2ccc3c(c2)C(=O)N([C@H](C)CO)C[C@H](C)[C@H](CN(C)CC2CCCCC2)OCCCC[C@@H](C)O3)cc1,inactive
14,C[C@@H]1CN([C@H](C)CO)C(=O)c2cccc(NC(=O)Nc3ccc(C(F)(F)F)cc3)c2O[C@@H]1CN(C)Cc1ccc(Cl)c(Cl)c1,active
15,CC(=N)NCCCC[C@@H](N)C(=O)O,inactive
16,COC(=O)/C=C/C(=O)OC,inactive
17,COC(=O)Nc1nc2ccc(Sc3ccccc3)cc2[nH]1,active
18,C[C@@H]1CN([C@@H](C)CO)C(=O)Cc2cc(NC(=O)Nc3ccc(C(F)(F)F)cc3)ccc2O[C@H]1CN(C)Cc1ccc(Cl)c(Cl)c1,active
19,C[C@@H]1CN([C@H](C)CO)C(=O)c2c(c3ccccc3n2C)-c2ccccc2CO[C@@H]1CN(C)Cc1ccc(-c2ccccc2)cc1,inactive

row,SMILES,cytotoxicity call
1,Cc1ccc(S(=O)(=O)N(C)C[C@H]2Oc3ccc(NS(C)(=O)=O)cc3C(=O)N([C@@H](C)CO)C[C@H]2C)cc1,inactive
2,C=CCOC(=O)[C@@H]1[C@H]2C(=O)O[C@H](c3ccccc3)[C@H](c3ccccc3)N2[C@H](c2ccc(OCCOC(=O)[C@H]3C[C@H]4C(=O)N5CCC[C@H]5C(=O)N4[C@H]3c3cccc(OCCO)c3)cc2)[C@@]12C(=O)Nc1ccc(I)cc12,inactive
3,C[C@H](CO)N1C[C@H](C)[C@@H](CN(C)Cc2ccc(-c3ccccc3)cc2)Oc2ccc(NC(=O)CCC(F)(F)F)cc2C1=O,inactive
4,C[C@@H]1CN([C@@H](C)CO)C(=O)c2cc(NS(=O)(=O)c3cccs3)ccc2O[C@@H](C)CCCCO[C@H]1CN(C)Cc1ccc(C(F)(F)F)cc1,inactive
5,COc1ccccc1CN1C(=O)c2ccccc2[C@](Cc2ccccc2I)(C(=O)NCCN2CCOCC2)[C@@H]1c1ccc(CO)cc1,inactive
6,COc1ccc(NC(=O)Nc2cccc3c2O[C@H](CN(C)C(=O)Nc2cccc4ccccc24)[C@H](C)CN([C@@H](C)CO)C3=O)cc1,inactive
7,C[C@@H]1CN([C@H](C)CO)C(=O)c2cccc(NC(=O)Nc3ccccc3)c2O[C@H]1CN(C)Cc1ccc(Cl)c(Cl)c1,inactive
8,NS(=O)(=O)c1cccc2c1c([N+](=O)[O-])cc1[nH]c(=O)c(=O)[nH]c12,inactive
9,O=C(C[C@H]1CC[C@H]2[C@@H](COC[C@@H](O)CN2C(=O)Nc2ccc(Cl)cc2)O1)NC1Cc2ccccc2C1,active
10,CC(C)NC(=O)N(C)C[C@H]1Oc2ccc(NC(=O)CCCN(C)C)cc2C(=O)N([C@H](C)CO)C[C@H]1C,inactive
11,CCOC(=O)C1=C(C)NC(C)=C(C(=O)OC)C1c1cccc(Cl)c1Cl (configuration not stated),inactive
12,COC(=O)[C@@H](N)c1cccc(OC)c1,inactive
13,C[C@@H]1CCCCO[C@H](CN(C)Cc2ccc(C(=O)Nc3ccccc3N)cc2)[C@@H](C)CN([C@@H](C)CO)C(=O)c2cc(N(C)C)ccc2O1,inactive
14,CC(=O)N1CCN(CCOc2ccc(C3CCN(C4=Nn5c(nnc5C(F)(F)F)CC4)CC3)cc2)CC1,active
15,S=C(SN1CCOCC1)N1CCOCC1,inactive
16,Nc1nc(F)nc2c1ncn2[C@@H]1O[C@H](COP(=O)(O)O)[C@@H](O)[C@@H]1O,inactive
17,Cc1ccc(NC(=O)c2cc(=O)[nH]c(=O)[nH]2)cc1,inactive
18,COCCNC(=O)C[C@H]1C[C@@H]2c3cc(NS(C)(=O)=O)ccc3O[C@@H]2[C@H](CO)O1,inactive
19,C[C@H](CO)N1C[C@H](C)[C@H](CN(C)Cc2ccc(Cl)c(Cl)c2)Oc2ccc(NS(=O)(=O)c3ccccc3)cc2C1=O,inactive

row,SMILES,cytotoxicity call
1,COc1ccc2c3c(n(c2c1)C)[C@@H](CO)N(CC1CCCC1)C[C@]13CCN(CC1)C(=O)Nc1ccccc1,active
2,CCCc1ncc(C[n+]2ccccc2C)c(N)n1.[Cl-],inactive
3,COc1ccc(CN(C)C[C@@H]2OCCCC[C@H](C)Oc3ccc(NC(=O)NC4CCCCC4)cc3C(=O)N([C@@H](C)CO)C[C@@H]2C)cc1,active
4,C[C@H]1CN([C@@H](C)CO)C(=O)c2cc(NC(=O)NC3CCCCC3)ccc2O[C@@H]1CN(C)S(=O)(=O)c1cn(C)cn1,inactive
5,Cc1ccc(S(=O)(=O)N(C)C[C@H]2OCCCC[C@H](C)Oc3ccc(NC(=O)Nc4ccc(C(F)(F)F)cc4)cc3C(=O)N([C@@H](C)CO)C[C@@H]2C)cc1,inactive
6,CN1CCC(OC(c2ccccc2)c2ccccc2)CC1.Cl,inactive
7,CCN(CC)c1ccc(N2CC=C[C@@]34O[C@@H]5/C=C\CCCOC(=O)[C@@H]5[C@H]3C(=O)N(CCCCCCO)[C@@H]4C2=O)cc1,inactive
8,C[C@H](CO)N1C[C@H](C)[C@@H](CN(C)Cc2ccccc2)Oc2ccc(NC(=O)CCCCCC(=O)Nc3ccccc3N)cc2C1=O,inactive
9,C=CCn1c(O)c(C#N)c(C)cc1=O,inactive
10,COc1ccccc1CN1C(=O)c2ccccc2[C@](Cc2ccccc2I)(C(=O)NCCCN(C)C)[C@@H]1c1ccc(CO)cc1,active
11,C[C@H]1CN([C@@H](C)CO)C(=O)c2c(c3ccccc3n2C)-c2ccccc2CO[C@@H]1CN(C)Cc1ccccc1C(F)(F)F,inactive
12,Cc1cc(-c2cc(OC(=O)c3ccccc3)ccc2Cl)cc2nnc(Nc3ccc(OCCN4CCCC4)cc3)nc12,inactive
13,CC1=C(C(=O)OCCN(Cc2ccccc2)c2ccccc2)[C@@H](c2cccc([N+](=O)[O-])c2)C(P2(=O)OCC(C)(C)CO2)=C(C)N1.CCO.Cl,inactive
14,O=C(Cc1ccc2c(c1)OCO2)N[C@@H]1CCNC[C@H]1O,inactive
15,CC(C)NC(=O)N(C)C[C@H]1OCCCC[C@H](C)Oc2ccc(NS(C)(=O)=O)cc2C(=O)N([C@H](C)CO)C[C@@H]1C,inactive
16,O=C(CCCCCNC(=O)OCc1ccc(CO[C@@H]2C[C@H](c3csc4ccccc34)C=C(C(=O)N3CCN(Cc4ccccc4)CC3)O2)cc1)NO,inactive
17,CCOC(=O)N1CCN(C[C@@H](O)Cn2c(=O)c3c(ncn3C)n(C)c2=O)CC1,inactive
18,COc1cccc(NC(=O)N[C@@H]2CC[C@H](CC(=O)N3CCOCC3)O[C@@H]2CO)c1,inactive
19,C[C@@H]1CCCCO[C@H](CN(C)C(=O)Nc2ccc(C(F)(F)F)cc2)[C@@H](C)CN([C@@H](C)CO)C(=O)c2cc(NS(=O)(=O)c3ccc(Cl)cc3)ccc2O1,inactive

# Reference: the antibiotic and cytotoxicity screens of Wong et al. (2023)
